Assay [1] has as its target Cytochrome P450 1A2 (Homo sapiens) (UniProt P05177). Put plainly: p450-cyp1a2 (AID 410; calls by dose curve; further: potency means the concentration at half of the fitted maximal effect). Conditions: recombinant CYP1A2, luciferin-ME demethylation, luminescence; series mostly up to 57 µM. In outline: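 Read-out is luminescence from luciferin produced by CYP1A2 demethylation of Luciferin-ME (100uM, at Km). Detection reagent stopped the 60 min NADPH-dependent reaction; signals were normalized to 57 uM furafylline.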

Assay [2] has as its target Mitogen-activated protein kinase 10 (Mus musculus) (UniProt Q61831). Put plainly: JNK3 AlphaScreen Assay (AID 530; active means well fitted curve in either direction with a large enough effect, not every such curve was filed as active;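 further: kinase came from lysate of stimulated human HepG2 cells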). Conditions: JNK3 lysate, c-Jun phosphorylation; series mostly up to 57.1 µM. The gist of the method: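 Biotinylated GST-cJun(1-79) served as substrate for JNK3 in HepG2 lysates stimulated with IL-1beta and TNF-alpha. ATP was 10 uM final, pH 7.6. Ser73 phosphorylation was quantified by AlphaScreen (680 nm excitation).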
A general note: In Alpha technology, singlet oxygen from a donor bead excites a nearby acceptor bead.

Assay [3] has as its target 3',5'-cyclic-AMP phosphodiesterase 4B (Homo sapiens) (UniProt Q07343). Put plainly: qHTS Assay for Inhibitors of PDE-IV (AID 607; active means well fitted activation curve with a large enough effect in the main read-out, with a control signal flat, not every such curve was filed as active). The settings on record: HEK293 ACTOne CNG channel cells, membrane potential fluorescence; series mostly up to 22.9 µM. In outline: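 The readout is membrane depolarisation from a cAMP-sensing CNG channel, detected with a potential dye at ex 535/em 590. Cells were HEK293-derived (endogenous PDE-IV) at 1000 cells/well, titrated up to 22.9 uM final.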
(Quantitative high-throughput screening tests each substance at several concentrations.)

Assay [4] concerns the target Cytochrome P450 2D6 (Homo sapiens) (UniProt P10635). The assay can be described thus: qHTS Assay for Inhibitors and Substrates of Cytochrome P450 2D6 (AID 891). Further: nearly all actives have a fitted effect of over 60% in size. Further: potency means the concentration at half of the fitted maximal effect. Conditions: recombinant CYP2D6, luciferin-ME EGE luminescence; series mostly up to 57.1 µM. The gist of the method: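 Luminescent read-out of luciferin formed by 5 nM human CYP2D6 demethylating 30 uM Luciferin-ME EGE (Km level) over 60 min at room temperature after NADPH regeneration addition. Data normalized to full inhibition by 1.43 uM quinidine.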

Assay [5] addresses Cytochrome P450 2C19 (Homo sapiens) (UniProt P33261). The assay can be described thus: qHTS Assay for Inhibitors and Substrates of Cytochrome P450 2C19 (AID 899). Further: nearly all actives have a fitted effect of over 60% in size. Further: potency means the concentration at half of the fitted maximal effect. Conditions: recombinant CYP2C19, luciferin-H EGE luminescence; series mostly up to 57.1 µM. In outline:
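NADPH-dependent conversion of Luciferin-H EGE (10uM, at KM) by 5nM enzyme in 50mM KPO4, 60 min at 37C following 10 min compound preincubation. Stopped with luciferin detection buffer; luminescence read after 20 min.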

In assay [6] the target is Cytochrome P450 3A4 (Homo sapiens) (UniProt P08684). The assay can be described thus: qHTS Assay for Activators of Cytochrome P450 3A4 (AID 885). Further: nearly all actives have a fitted effect of over 65% in size. Conditions: recombinant CYP3A4, Luciferin-PPXE luminescence, 60 min; series mostly up to 57.1 µM. In outline: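 Activators are scored by enhanced luminescence from CYP3A4 conversion of luciferin-PPXE (25uM, equal to KM) to luciferin, after 60 min at RT with an NADPH-regenerating system.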
Cytochrome P450 3A4 (Homo sapiens), sequence (P08684 whole entry, looked up): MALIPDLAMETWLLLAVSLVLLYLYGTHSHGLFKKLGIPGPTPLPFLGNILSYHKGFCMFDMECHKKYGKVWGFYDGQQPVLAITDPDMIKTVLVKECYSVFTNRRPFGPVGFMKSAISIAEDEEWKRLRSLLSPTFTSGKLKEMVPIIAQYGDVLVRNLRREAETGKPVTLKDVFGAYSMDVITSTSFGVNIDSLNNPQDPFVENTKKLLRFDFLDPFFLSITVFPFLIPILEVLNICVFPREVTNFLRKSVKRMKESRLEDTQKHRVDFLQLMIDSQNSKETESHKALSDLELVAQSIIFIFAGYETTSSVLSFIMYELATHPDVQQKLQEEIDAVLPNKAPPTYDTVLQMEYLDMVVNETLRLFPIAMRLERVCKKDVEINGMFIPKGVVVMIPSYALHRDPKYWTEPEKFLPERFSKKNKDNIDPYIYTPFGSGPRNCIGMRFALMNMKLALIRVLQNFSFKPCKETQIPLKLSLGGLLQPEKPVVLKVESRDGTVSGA

Assay [7] has the same target. The assay can be described thus: qHTS Assay for Inhibitors and Substrates of Cytochrome P450 3A4 (AID 884). Further: nearly all actives have a fitted effect of over 50% in size. Further: potency means the concentration at half of the fitted maximal effect. The settings on record: recombinant CYP3A4, Luciferin-PPXE luminescence; series mostly up to 57.1 µM. The gist of the method: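 Luminescent readout of luciferin produced by CYP3A4 (20 nM) dealkylation of Luciferin-PPXE, 25 uM (its KM). NADPH-driven reaction ran 60 min at RT after 10 min compound preincubation; data scaled to 57 uM ketoconazole as 100% inhibition.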

For assay [8], the target named is Cytochrome P450 2C9 (Homo sapiens) (UniProt P11712). The assay can be described thus: qHTS Assay for Inhibitors and Substrates of Cytochrome P450 2C9 (AID 883). Further: potency means the concentration at half of the fitted maximal effect; nearly all actives have a fitted effect of over 60% in size. Conditions: recombinant CYP2C9, luciferin-H luminescence, 60 min; series mostly up to 57.1 µM. The gist of the method: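 A luminogenic readout tracked human CYP2C9 (10nM) converting deoxyluciferin (100uM, at KM) in 25mM KPO4 during 60 min at 37C with regenerated NADPH. Values normalized to 57uM sulphaphenazole as complete inhibition.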
Cytochrome P450 2C9 (Homo sapiens), sequence (P11712 whole entry, looked up): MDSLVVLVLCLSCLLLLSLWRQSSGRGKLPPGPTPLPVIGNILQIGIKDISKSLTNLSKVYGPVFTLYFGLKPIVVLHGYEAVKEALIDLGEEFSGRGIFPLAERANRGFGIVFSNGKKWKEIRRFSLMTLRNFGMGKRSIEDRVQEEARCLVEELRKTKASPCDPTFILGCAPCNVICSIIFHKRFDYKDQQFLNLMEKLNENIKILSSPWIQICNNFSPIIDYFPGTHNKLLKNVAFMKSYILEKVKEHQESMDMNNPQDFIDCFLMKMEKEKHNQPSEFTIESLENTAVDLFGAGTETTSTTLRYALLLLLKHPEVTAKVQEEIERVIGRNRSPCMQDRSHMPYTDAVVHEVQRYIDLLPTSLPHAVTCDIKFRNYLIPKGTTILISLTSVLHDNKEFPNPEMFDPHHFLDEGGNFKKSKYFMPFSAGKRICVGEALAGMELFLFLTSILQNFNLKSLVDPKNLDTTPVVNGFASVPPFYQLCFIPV

Records with an inconclusive call do not appear. Activity calls are given as the source filed them. Unless noted, the call rests on the fitted dose curve; in most records, active means well fitted curve in the direction sought with a large enough effect; inconclusive means small, poorly fitted or top-dose-only effect, or another doubt; inactive means no such curve, though single readings can be large; an effect the other way counts as inactive or inconclusive.

Cytochrome P450 2D6 (Homo sapiens), sequence (P10635 whole entry, looked up): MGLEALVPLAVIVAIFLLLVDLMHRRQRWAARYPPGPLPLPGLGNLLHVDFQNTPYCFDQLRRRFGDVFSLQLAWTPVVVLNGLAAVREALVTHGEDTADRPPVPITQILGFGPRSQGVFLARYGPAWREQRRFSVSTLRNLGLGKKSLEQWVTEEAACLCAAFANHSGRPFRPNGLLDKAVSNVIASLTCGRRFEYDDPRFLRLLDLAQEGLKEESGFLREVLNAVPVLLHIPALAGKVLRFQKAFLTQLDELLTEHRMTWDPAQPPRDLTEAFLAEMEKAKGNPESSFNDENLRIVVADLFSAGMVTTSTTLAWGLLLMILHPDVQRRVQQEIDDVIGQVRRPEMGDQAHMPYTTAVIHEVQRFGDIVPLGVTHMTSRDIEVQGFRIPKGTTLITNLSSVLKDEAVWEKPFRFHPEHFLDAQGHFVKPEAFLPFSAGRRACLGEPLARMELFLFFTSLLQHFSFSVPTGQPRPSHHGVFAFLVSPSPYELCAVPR
3',5'-cyclic-AMP phosphodiesterase 4B (Homo sapiens), sequence (Q07343 whole entry, looked up): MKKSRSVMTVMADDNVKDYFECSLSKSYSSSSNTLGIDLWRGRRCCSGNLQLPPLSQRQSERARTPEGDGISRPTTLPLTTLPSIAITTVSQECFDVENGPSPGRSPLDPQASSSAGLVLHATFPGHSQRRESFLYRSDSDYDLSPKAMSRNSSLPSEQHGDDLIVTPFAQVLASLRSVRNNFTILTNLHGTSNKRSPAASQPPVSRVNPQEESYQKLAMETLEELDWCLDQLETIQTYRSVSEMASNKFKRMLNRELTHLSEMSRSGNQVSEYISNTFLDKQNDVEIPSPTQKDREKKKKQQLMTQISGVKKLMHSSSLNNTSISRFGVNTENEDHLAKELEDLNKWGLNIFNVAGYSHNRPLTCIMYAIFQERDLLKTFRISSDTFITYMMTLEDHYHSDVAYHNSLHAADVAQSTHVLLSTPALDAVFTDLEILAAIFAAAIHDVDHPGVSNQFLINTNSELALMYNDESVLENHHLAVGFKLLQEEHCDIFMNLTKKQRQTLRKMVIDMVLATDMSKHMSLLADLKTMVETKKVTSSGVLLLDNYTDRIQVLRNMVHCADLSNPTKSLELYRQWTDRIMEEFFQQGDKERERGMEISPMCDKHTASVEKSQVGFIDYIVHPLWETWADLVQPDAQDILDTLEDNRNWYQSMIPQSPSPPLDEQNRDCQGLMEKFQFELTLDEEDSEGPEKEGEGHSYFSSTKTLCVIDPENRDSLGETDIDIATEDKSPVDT
Cytochrome P450 2C19 (Homo sapiens), sequence (P33261 whole entry, looked up): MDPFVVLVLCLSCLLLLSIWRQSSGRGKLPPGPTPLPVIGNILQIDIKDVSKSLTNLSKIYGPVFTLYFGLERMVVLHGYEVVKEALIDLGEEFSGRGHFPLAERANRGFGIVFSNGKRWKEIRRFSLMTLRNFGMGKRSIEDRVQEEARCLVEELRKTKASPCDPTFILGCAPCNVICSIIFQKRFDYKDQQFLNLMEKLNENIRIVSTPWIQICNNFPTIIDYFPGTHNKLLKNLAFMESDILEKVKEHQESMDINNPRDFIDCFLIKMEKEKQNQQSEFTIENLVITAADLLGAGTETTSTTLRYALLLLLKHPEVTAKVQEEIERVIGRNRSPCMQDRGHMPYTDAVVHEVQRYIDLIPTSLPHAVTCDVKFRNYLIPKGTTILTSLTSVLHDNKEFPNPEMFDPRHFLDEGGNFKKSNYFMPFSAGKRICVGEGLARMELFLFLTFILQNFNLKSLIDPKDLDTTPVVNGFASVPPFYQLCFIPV
Cytochrome P450 1A2 (Homo sapiens), sequence (P05177 whole entry, looked up): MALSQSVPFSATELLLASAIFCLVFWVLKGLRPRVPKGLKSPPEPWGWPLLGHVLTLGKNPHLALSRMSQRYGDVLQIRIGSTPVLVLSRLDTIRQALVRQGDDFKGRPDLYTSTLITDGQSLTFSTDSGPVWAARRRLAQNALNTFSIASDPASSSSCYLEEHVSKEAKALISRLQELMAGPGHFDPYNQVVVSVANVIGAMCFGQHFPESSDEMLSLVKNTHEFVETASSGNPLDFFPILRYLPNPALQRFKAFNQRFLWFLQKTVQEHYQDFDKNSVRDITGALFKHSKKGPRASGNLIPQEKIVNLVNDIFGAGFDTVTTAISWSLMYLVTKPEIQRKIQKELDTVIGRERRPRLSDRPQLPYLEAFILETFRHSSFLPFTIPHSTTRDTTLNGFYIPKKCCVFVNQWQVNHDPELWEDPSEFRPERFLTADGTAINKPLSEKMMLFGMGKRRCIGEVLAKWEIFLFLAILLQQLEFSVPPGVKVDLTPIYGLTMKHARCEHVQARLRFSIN

For the molecule `NCCC[C@@H](CC(=O)N[C@@H]1CCNC[C@H]1C(=O)N[C@H](CC(=O)N[C@@H](CCC(=O)O)CC(=O)O)Cc1c[nH]c2ccccc12)NC(=O)C[C@H](CO)NC(=O)[C@@H]1CNCC[C@H]1N`, the Potency result in assay [1], in assay [2], in assay [3], in assay [4] and in assay [5] was “inactive” each time.
With `C[C@@H](C(=O)NCc1ccccn1)[C@@H]1C[C@@]1(C)[C@@H](NC(=O)OCc1ccccc1)c1ccccc1`, in assay [1], the Potency is 20 µM (active). Moreover, the Potency entry in assay [2], in assay [3] and in assay [6] was “inactive” in each case.
As for `COC(=O)[C@@]1(Cc2ccc(F)cc2)[C@H]2c3cc(C(=O)N4CCCC4)n(Cc4ccc(C)c(F)c4F)c3C[C@H]2CN1C(=O)c1ccccc1`, the Potency result in assay [1], in assay [2] and in assay [6] was “inactive” in each case. In assay [7], the Potency is 2.51 µM (active).
As for `CCC/C=C(\CCC)C(NP(=O)(c1ccccc1)c1ccccc1)c1ccc(C(F)(F)F)cc1` (stereo not given), the Potency entry in assay [1], in assay [2] and in assay [7] was “inactive” each time.
On to `COC(=O)[C@@H]1C[C@H]1[C@@H](NC(=O)c1ccccc1)c1ccccc1`, for which the Potency in assay [1] is 5.01 µM (active); in assay [5] it was 1.26 µM (active). Further, the Potency result in assay [2] and in assay [3] was “inactive” throughout.
For `CCCC[C@@H]1C[C@H]1C(NC(=O)c1ccco1)c1ccc(C(=O)OC)cc1` (stereo not given in full), the Potency is 3.98 µM (active) in assay [1] and 0.794 µM (active) in assay [8]. Further, the Potency result in assay [2] and in assay [6] was “inactive” throughout.
In the case of `CCCc1cc2c(n1Cc1cc(F)cc(F)c1)C(C)C1CN(C(=O)c3ccccc3)C(C)(C(=O)OC)C21` (stereo not given), the Potency result in assay [1], in assay [2] and in assay [6] was “inactive” in each case. The Potency in assay [8] was 6.31 µM (active); in assay [7], 3.16 µM (active).
As for `C[C@@H](C(=O)O)[C@H]1C[C@]1(C)[C@H](NC(=O)OCc1ccccc1)c1ccccc1`, the Potency entry in assay [1], in assay [2], in assay [3] and in assay [6] was “inactive” each time. Moreover, the Potency in assay [5] was 7.94 µM (active).
In the case of `COc1ccc2nc3c(cc2c1)Cc1ccccc1-3`, the Potency is 0.251 µM (active) in assay [1]; 6.31 µM (active) in assay [8]; 6.31 µM (active) in assay [7]; 6.31 µM (active) in assay [4]; 2.51 µM (active) in assay [5]. The Potency result in assay [2] and in assay [6] was “inactive” throughout.
For the molecule `CCCC/C=C/C(NC(=O)c1cccs1)c1ccccc1` (stereo not given), the Potency is 1.58 µM (active) in assay [1], 0.316 µM (active) in assay [8] and 1.58 µM (active) in assay [5]. The Potency entry in assay [2] and in assay [6] was “inactive” in each case.
On to `CCCC[C@@H]1C[C@H]1C(NC(=O)c1cccs1)c1ccc(-c2ccccc2)cc1` (stereo not given in full), for which the Potency is 2 µM (active) in assay [1] and 1.58 µM (active) in assay [8]. Further, the Potency result in assay [2] and in assay [6] was “inactive” throughout.
Regarding `CCC[C@@H]1C[C@@]1(CCC)C(NC(=O)c1ccco1)c1ccc(Cl)cc1` (stereo not given in full), the Potency in assay [1] is 25.1 µM (active); in assay [4], 3.98 µM (active); in assay [5], 3.16 µM (active). For the same molecule, the Potency entry in assay [2], in assay [3] and in assay [6] was “inactive” each time.
On to `C[C@@H](C(=O)NCc1nc2ccccc2[nH]1)[C@@H]1C[C@@]1(C)[C@@H](NC(=O)OCc1ccccc1)c1ccccc1`, for which, in assay [1], the Potency was 12.6 µM (active). The Potency entry in assay [2], in assay [3] and in assay [6] was “inactive” in each case.
`S=C(Nc1ccccc1)Nc1ccccc1C#Cc1ccccc1`: the Potency in assay [1] is 0.501 µM (active); in assay [8], 3.98 µM (active); in assay [5], 3.16 µM (active). Moreover, the Potency result in assay [2] and in assay [6] was “inactive” in each case.
For `COC(=O)[C@@]1(Cc2ccc(F)cc2)[C@H]2c3cc(C(=O)N4CCCC4)n(Cc4ccccc4)c3C[C@H]2CN1C(=O)c1ccccc1`, the Potency in assay [1] was 20 µM (active); in assay [8], 3.98 µM (active). Also, the Potency entry in assay [2] and in assay [6] was “inactive” each time.
For `COC(=O)[C@@]1(Cc2ccc(OC)cc2)[C@@H]2[C@@H](CC(=O)[C@H]2CC(=O)C(=O)N2CCCC2)CN1C(=O)c1ccccc1`, the Potency entry in assay [1], in assay [2] and in assay [6] was “inactive” each time. Further, the Potency in assay [7] was 0.794 µM (active).
For `CCC/C=C(\CCC)C(NC(=O)c1ccc(C(=O)OC)cc1)c1ccc(C(=O)OC)cc1` (stereo not given), the Potency result in assay [1], in assay [2] and in assay [6] was “inactive” each time. Moreover, in assay [8], the Potency was 2 µM (active).
In the case of `C[C@@H](C(=O)Nc1ccc2ccccc2c1)[C@@H]1C[C@@]1(C)[C@@H](NC(=O)c1cnccn1)c1ccccc1`, the Potency in assay [1] was 12.6 µM (active); in assay [8], 0.0631 µM (active). The Potency entry in assay [2] and in assay [6] was “inactive” in each case.
As to `CCc1c2c(nc3ccc(OC)cc13)COC2`, the Potency in assay [1] is 0.794 µM (active). Further, the Potency result in assay [2] and in assay [6] was “inactive” in each case.
As for `CC[C@H]1C2=C3C(CC[C@H]4C(OCc5ccc(F)cc5C(F)(F)F)OC[C@](C)([C@@H]34)N(C(=O)OC(C)(C)C)C2)C(COC)C1COC` (stereo not given in full), the Potency entry in assay [1], in assay [2] and in assay [6] was “inactive” each time.
Regarding `COC(=O)c1ccc(C(NC(=O)c2ccccc2)[C@]2(C)C[C@H]2C2CCCCC2)cc1` (stereo not given in full), the Potency result in assay [1], in assay [2] and in assay [6] was “inactive” each time. The Potency in assay [5] is 2.51 µM (active).
On to `COC(=O)[C@@]1(Cc2ccccc2)[C@H]2c3cc(C(=O)N4CCCC4)n(C)c3C[C@H]2CN1C(=O)c1ccccc1`, for which the Potency in assay [1] was 25.1 µM (active); in assay [7] it was 3.98 µM (active); in assay [5], 3.98 µM (active). For the same molecule, the Potency result in assay [2] and in assay [6] was “inactive” each time.
Regarding `COc1ccc2nc3c(c([Si](C)(C)C(C)(C)C)c2c1)Cn1c-3cccc1=O`, the Potency in assay [1] is 0.794 µM (active); in assay [7], 1.58 µM (active); in assay [4], 2 µM (active); in assay [5], 2 µM (active). The Potency result in assay [2] and in assay [6] was “inactive” each time.
With `C[C@@H](C(=O)Nc1ccc2ccccc2c1)[C@@H]1C[C@@]1(C)[C@@H](NC(=O)Oc1ccc(F)cc1)c1ccccc1`, the Potency entry in assay [1], in assay [2] and in assay [6] was “inactive” each time.

The values are drawn from PubChem BioAssay (NCATS).
